In PubChem BioAssay AID1159580 (chemical genetic matrix, 2015):
Hit rate of the full screen: of about 5,500 compounds, about 2,000 (36%) were called active. About 18% were inconclusive and are not listed. Rule as the data show it: active = normalized growth mostly below about 0.91 (no sharp cut-off); inconclusive = no clear call, values can overlap the other calls; inactive = mostly above about 0.92. The list shows a part of the results.

Experiment: chemical genetic growth profiling, strain panel (AID 1159580);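 also: tested at 20 µM; growth read once vehicle control cultures reached saturation at 30 °C; 1 = growth at the plate median or of vehicle wells; lower values mean less growth of the strain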
Details: growth OD

Measured: normalized growth

CC(C(=O)O)c1ccc(-c2ccccc2)c(F)c1 (configuration not stated)
active: S. cerevisiae deletion strains, locus YJR066W, strain TOR1, stronger effect = lower value 0.762 | S. cerevisiae deletion strains, locus YKL068W, stronger effect = lower value 0.912 | S. cerevisiae deletion strains, locus YKL085W, strain MDH1 (second series), stronger effect = lower value 0.919 | S. cerevisiae deletion strains, locus YKL085W, strain MDH1, stronger effect = lower value 0.919 | S. cerevisiae deletion strains, locus YKR001C, strain vps1, stronger effect = lower value 0.827 | S. cerevisiae deletion strains, locus YLR113W, strain HOG1, stronger effect = lower value 0.62 | S. cerevisiae deletion strains, locus YLR262C, strain YPT6 (second series), stronger effect = lower value 0.846 | S. cerevisiae deletion strains, locus YNL183C, strain NPR1, stronger effect = lower value 0.783 | S. cerevisiae deletion strains, locus YNL248C, strain rpa49, stronger effect = lower value 0.817 | S. cerevisiae deletion strains, locus YNL271C, strain bni1, stronger effect = lower value 0.888 | S. cerevisiae deletion strains, locus YNL298W, strain CLA4, stronger effect = lower value 0.792 | S. cerevisiae deletion strains, locus YOR231W, strain MKK1, stronger effect = lower value 0.732 | S. cerevisiae deletion strains, locus YPL256C, strain CLN2, stronger effect = lower value 0.736 | S. cerevisiae deletion strains, locus YPR141C, strain kar3, stronger effect = lower value 0.913
inactive: S. cerevisiae deletion strains, locus YJR043C, strain POL32, stronger effect = lower value 0.979 | S. cerevisiae deletion strains, locus YJR075W, strain HOC1, stronger effect = lower value 0.978 | S. cerevisiae deletion strains, locus YKL009W, strain mrt4, stronger effect = lower value 0.899 | S. cerevisiae deletion strains, locus YKL160W, strain elf1, stronger effect = lower value 1.03 | S. cerevisiae deletion strains, locus YKR026C, strain gcn3, stronger effect = lower value 0.977 | S. cerevisiae deletion strains, locus YKR091W, strain srl3, stronger effect = lower value 0.988 | S. cerevisiae deletion strains, locus YLL001W, strain dnm1, stronger effect = lower value 1.02 | S. cerevisiae deletion strains, locus YLL026W, stronger effect = lower value 0.987 | S. cerevisiae deletion strains, locus YLL041C, strain sdh2, stronger effect = lower value 0.97 | S. cerevisiae deletion strains, locus YLR027C, strain aat2, stronger effect = lower value 0.976 | S. cerevisiae deletion strains, locus YLR039C, strain RIC1, stronger effect = lower value 0.79 | S. cerevisiae deletion strains, locus YLR058C, strain SHM2, stronger effect = lower value 0.99 | S. cerevisiae deletion strains, locus YLR102C, strain apc9, stronger effect = lower value 0.954 | S. cerevisiae deletion strains, locus YLR221C, strain rsa3, stronger effect = lower value 1 | S. cerevisiae deletion strains, locus YLR258W, strain gsy2, stronger effect = lower value 0.983 | S. cerevisiae deletion strains, locus YLR262C, strain YPT6, stronger effect = lower value 0.773 | S. cerevisiae deletion strains, locus YLR268W, strain sec22, stronger effect = lower value 0.955 | S. cerevisiae deletion strains, locus YLR320W, strain mms22, stronger effect = lower value 1.05 | S. cerevisiae deletion strains, locus YLR330W, strain CHS5, stronger effect = lower value 0.969 | S. cerevisiae deletion strains, locus YLR342W, strain FKS1 (second series), stronger effect = lower value 0.936 | S. cerevisiae deletion strains, locus YLR342W, strain FKS1, stronger effect = lower value 0.984 | S. cerevisiae deletion strains, locus YLR357W, strain rsc2, stronger effect = lower value 1.01 | S. cerevisiae deletion strains, locus YLR370C, strain arc18, stronger effect = lower value 0.989 | S. cerevisiae deletion strains, locus YLR371W, strain rom2, stronger effect = lower value 0.996 | S. cerevisiae deletion strains, locus YLR384C, strain iki3, stronger effect = lower value 1.01 | S. cerevisiae deletion strains, locus YLR418C, strain cdc73, stronger effect = lower value 1.01 | S. cerevisiae deletion strains, locus YML016C, strain PPZ1, stronger effect = lower value 0.981 | S. cerevisiae deletion strains, locus YML032C, strain rad52, stronger effect = lower value 0.951 | S. cerevisiae deletion strains, locus YML120C, strain ndi1, stronger effect = lower value 0.996 | S. cerevisiae deletion strains, locus YML124C, strain tub3, stronger effect = lower value 0.96 | S. cerevisiae deletion strains, locus YMR058W, strain fet3, stronger effect = lower value 0.994 | S. cerevisiae deletion strains, locus YMR078C, strain ctf18, stronger effect = lower value 0.94 | S. cerevisiae deletion strains, locus YMR125W, strain sto1, stronger effect = lower value 1 | S. cerevisiae deletion strains, locus YMR129W, stronger effect = lower value 0.968 | S. cerevisiae deletion strains, locus YMR205C, strain PFK2, stronger effect = lower value 1.03 | S. cerevisiae deletion strains, locus YMR223W, strain ubp8, stronger effect = lower value 1.02 | S. cerevisiae deletion strains, locus YMR231W, strain pep5, stronger effect = lower value 0.969 | S. cerevisiae deletion strains, locus YMR307W, strain GAS1, stronger effect = lower value 0.938 | S. cerevisiae deletion strains, locus YNL067W, strain RPL9B, stronger effect = lower value 0.974 | S. cerevisiae deletion strains, locus YNL071W, strain lat1, stronger effect = lower value 0.985 | S. cerevisiae deletion strains, locus YNL209W, strain ssb2, stronger effect = lower value 1.01 | S. cerevisiae deletion strains, locus YNL233W, strain BNI4, stronger effect = lower value 0.991 | S. cerevisiae deletion strains, locus YNL250W, strain rad50, stronger effect = lower value 0.908 | S. cerevisiae deletion strains, locus YNL307C, strain MCK1, stronger effect = lower value 0.947 | S. cerevisiae deletion strains, locus YNL322C, strain KRE1 (second series), stronger effect = lower value 0.964 | S. cerevisiae deletion strains, locus YNL322C, strain KRE1, stronger effect = lower value 0.975 | S. cerevisiae deletion strains, locus YNR049C, strain mso1, stronger effect = lower value 0.981 | S. cerevisiae deletion strains, locus YNR052C, strain pop2, stronger effect = lower value 0.952 | S. cerevisiae deletion strains, locus YOL012C, strain htz1 1.06 | S. cerevisiae deletion strains, locus YOL147C, strain pex11, stronger effect = lower value 0.969 | S. cerevisiae deletion strains, locus YOR001W, strain rrp6, stronger effect = lower value 0.95 | S. cerevisiae deletion strains, locus YOR061W, strain CKA2, stronger effect = lower value 0.973 | S. cerevisiae deletion strains, locus YOR069W, strain VPS5, stronger effect = lower value 0.994 | S. cerevisiae deletion strains, locus YOR070C, strain gyp1, stronger effect = lower value 1 | S. cerevisiae deletion strains, locus YOR080W, strain dia2, stronger effect = lower value 1.01 | S. cerevisiae deletion strains, locus YOR083W, strain WHI5, stronger effect = lower value 1.03 | S. cerevisiae deletion strains, locus YOR106W, strain vam3, stronger effect = lower value 0.994 | S. cerevisiae deletion strains, locus YOR136W, strain idh2, stronger effect = lower value 0.989 | S. cerevisiae deletion strains, locus YOR144C, strain elg1, stronger effect = lower value 0.965 | S. cerevisiae deletion strains, locus YOR184W, strain ser1, stronger effect = lower value 0.972 | S. cerevisiae deletion strains, locus YOR265W, strain rbl2, stronger effect = lower value 1 | S. cerevisiae deletion strains, locus YOR270C, strain vph1, stronger effect = lower value 1.05 | S. cerevisiae deletion strains, locus YOR290C, strain snf2, stronger effect = lower value 0.97 | S. cerevisiae deletion strains, locus YOR316C, strain cot1, stronger effect = lower value 0.965 | S. cerevisiae deletion strains, locus YPL051W, strain arl3, stronger effect = lower value 0.981 | S. cerevisiae deletion strains, locus YPL078C, strain atp4, stronger effect = lower value 1 | S. cerevisiae deletion strains, locus YPL106C, strain sse1, stronger effect = lower value 1.05 | S. cerevisiae deletion strains, locus YPL240C, strain hsp82, stronger effect = lower value 0.985 | S. cerevisiae deletion strains, locus YPR119W, strain clb2, stronger effect = lower value 0.95 | S. cerevisiae deletion strains, locus YPR163C, strain tif3, stronger effect = lower value 0.957 | S. cerevisiae deletion strains, locus YPR167C, strain met16, stronger effect = lower value 0.962 | S. cerevisiae deletion strains, strain wtn01, stronger effect = lower value 0.971 | S. cerevisiae strains, strain wild type, stronger effect = lower value 0.968
